{"source": "PubChem BioAssay (NCATS)", "note": "Results filed as inconclusive are left out. Unmarked numbers belong to inactive results. Calls of active or inactive are those of the source. Calls come from the whole dose curve; as a rule, active = well fitted inhibition curve with a large enough effect; inconclusive = small, poorly fitted or top-dose-only effect; inactive = no such curve, though single readings can be large or run the other way. Potency is the fitted concentration of half-maximal effect."}
{"assay": "Primary fluorescence-based thiol-reactive (MSTI) qHTS assay for identification of artifact compounds. (AID 1845221); note: nearly all actives have a fitted effect of over 65% in size;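 for activity change, negative = thiol reactive: thiol-reactive compounds lower the probe fluorescence signal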", "settings": "MSTI thiol-reactivity probe, 1 h; series mostly up to 53.8 µM; activity change, negative = thiol reactive: at the top concentration", "procedure,_shortened": "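Probe: MSTI 4 uM, PBS pH 7.4, 2% DMSO. Incubation 1 h, RT, light-protected. Readout fluorescence 525/598 nm.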"}
{"smiles": "CC(C)CC(c1c(O)c(C=O)c(O)c(C=O)c1O)C1CCC(C)(O)C2CC(C(C)(C)O)CCC12C", "note": "(stereo not drawn)", "Potency": "4.12 µM (active)"}
{"smiles": "CC1(C)CC[C@]2(C(=O)O[C@@H]3O[C@H](CO[C@@H]4O[C@H](CO[C@@H]5O[C@H](CO)[C@H](O)[C@H](O)[C@H]5O)[C@@H](O)[C@H](O)[C@H]4O)[C@@H](O)[C@H](O[C@@H]4O[C@H](CO)[C@@H](O)[C@H](O)[C@H]4O)[C@H]3O)[C@H](O)C[C@]3(C)C(=CCC4[C@@]5(C)CC[C@H](O[C@@H]6OC[C@@H](O)[C@H](O)[C@H]6O)[C@@](C)(C(=O)O)C5CC[C@]43C)[C@@H]2C1", "note": "(stereo partly drawn)", "activity change, negative = thiol reactive": "27.9% [at 11.5 µM]"}
{"smiles": "C=C1CC[C@@]2(OC1)O[C@H]1CC3[C@@H]4CC=C5C[C@@H](O)C[C@@H](O[C@@H]6OC[C@H](O)[C@H](O)[C@H]6O[C@@H]6O[C@@H](C)[C@H](O)[C@@H](O)[C@H]6O)[C@]5(C)C4CC[C@]3(C)[C@H]1[C@@H]2C", "note": "(stereo partly drawn)", "activity change, negative = thiol reactive": "145% [at 25.6 µM]"}
{"smiles": "CC(=O)OC1CC(C(C)(C)O)OC2CCC3(C)OC4=C(C(=O)C=C5C(C)C(OC(C)=O)C6(C)C(C)OC546)C(O)C3C12C", "note": "(stereo not drawn)", "activity change, negative = thiol reactive": "-2.89% [at 25.6 µM]"}
{"smiles": "C[C@@H]1CCC2C(C)(C)[C@H](O)[C@H](O)C[C@]2(C)[C@@]12Cc1c(O)cc3c(c1O2)CN(CCCC(=O)O)C3=O", "note": "(stereo partly drawn)", "activity change, negative = thiol reactive": "111% [at 25.6 µM]"}
{"smiles": "C[C@]12CC[C@@H]3c4ccc(O)cc4CC[C@H]3[C@@H]1C[C@@H](O[C@@H]1O[C@H](C(=O)O)[C@@H](O)[C@H](O)[C@H]1O)[C@@H]2O", "activity change, negative = thiol reactive": "26%"}
{"smiles": "CO[C@H]1c2cc(C(C)C)c(O)c(O)c2[C@@]23CCCC(C)(C)C2[C@@H]1OC3=O", "note": "(stereo partly drawn)", "Potency": "1.47 µM (active)"}
{"smiles": "CC1(C)CC[C@]2(C(=O)O[C@@H]3O[C@H](CO)[C@@H](O)[C@H](O)[C@H]3O)CC[C@]3(C)C(=CCC4[C@@]5(C)CC[C@H](O[C@@H]6O[C@H](C(=O)O)[C@@H](O)[C@H](O)[C@H]6OC6OC(CO)C(O)C(O)C6O)C(C)(C)C5CC[C@]43C)[C@@H]2C1", "note": "(stereo partly drawn)", "activity change, negative = thiol reactive": "43.7% [at 11.5 µM]"}
{"smiles": "C/C=C/C=C/C(=O)OC1CC/C=C/C(O)C(O)C(CCC)OC1=O", "note": "(stereo not drawn)", "activity change, negative = thiol reactive": "15.6%"}
{"smiles": "CCN1CCN(C(=O)N[C@@H](C(=O)N[C@@H]2C(=O)N3[C@@H]2SC(C)(C)[C@@H]3C(=O)O)c2ccccc2)C(=O)C1=O", "activity change, negative = thiol reactive": "34.7%"}
{"smiles": "COC1CC(O[C@H]2CC[C@@]3(C)C(=CC[C@]4(O)C3[C@H](O)[C@@H](O)[C@]3(C)[C@@H]([C@H](C)O)CC[C@@]34O)C2)OC(C)C1OC1CC(OC)C(OC2CC(OC)C(OC3OC(C)C(OC4OC(CO)C(O)C(O)C4O)C(OC)C3O)C(C)O2)C(C)O1", "note": "(stereo partly drawn)", "activity change, negative = thiol reactive": "43.2% [at 11.5 µM]"}
{"smiles": "O=C(NCC(=O)N1CCCC1)Nc1ccc2ccccc2c1", "activity change, negative = thiol reactive": "1.91%"}
{"smiles": "COc1cc(Nc2ccc([N+](=O)[O-])cc2C(=O)O)cc2ccccc12", "Potency": "0.67 µM (active)"}
{"smiles": "CC1(C)C[C@H]2C=C(C=O)[C@]3(C(=O)O)C[C@]3(C)[C@H]2C1", "Potency": "11.9 µM (active)"}
{"smiles": "CC1CCC2C(C)(C)[C@H](O)CC[C@]2(C)C12Cc1c(O)cc3c(c1O2)CN(C(CCC(=O)O)C(=O)O)C3=O", "note": "(stereo partly drawn)", "activity change, negative = thiol reactive": "11.6% [at 25.6 µM]"}
{"smiles": "Cc1cc(C(=O)N2Cc3cnn(C)c3Nc3ccccc32)ccc1CNC(=O)N1CCN(Cc2cc(O)cc(O)c2)CC1", "activity change, negative = thiol reactive": "-16.2%"}
{"smiles": "CC(C)C1CCC(CO)=CC1/C=C(\\CO)C(=O)OCC1(O)CCC(C(C)C)C2C=C(C(=O)O)COC(=O)C21", "note": "(stereo not drawn)", "activity change, negative = thiol reactive": "24% [at 25.6 µM]"}
{"smiles": "C=C(CCO)C(=O)OCC1OCC(OC(=O)C(=C)CCO[C@@H]2O[C@H](CO)[C@@H](O)[C@H](O)[C@H]2O)C(O)C1O", "note": "(stereo partly drawn)", "activity change, negative = thiol reactive": "-1.61% [at 25.6 µM]"}
{"smiles": "C=C[C@]1(C)C[C@@H](OC(=O)CSC2C[C@H]3CC[C@@H](C2)N3C)[C@]2(C)[C@H](C)CC[C@]3(CCC(=O)[C@H]32)[C@@H](C)[C@@H]1O", "note": "(stereo partly drawn)", "activity change, negative = thiol reactive": "16.9%"}
{"smiles": "CC(C)Oc1ccc(-c2nc(-c3cccc4c3CCC4NCCC(=O)O)no2)cc1C#N", "note": "(stereo not drawn)", "activity change, negative = thiol reactive": "114%"}
{"smiles": "C/C(=C\\CCC(C)CCO)C(=O)OC[C@H]1O[C@@H](O[C@@H]2OC=C(C(=O)O)[C@H]3CC[C@](C)(O)[C@@H]23)C(O)[C@@H](O)C1O", "note": "(stereo partly drawn)", "Potency": "2.32 µM (active)"}
{"smiles": "CC(C)(O)c1ccc2c(c1)C(=O)C[C@H]1[C@](C)(C(=O)O)CCC[C@]21C", "activity change, negative = thiol reactive": "-11.6%"}
{"smiles": "COC(=O)C1=COC(OC2OC(CO)C(O)C(O)C2O)C2C(C)C(OC(=O)/C=C/c3ccc(O)cc3)C(O)C12", "note": "(stereo not drawn)", "Potency": "11.6 µM (active)"}
{"smiles": "CC(O)C(O)/C=C/C=C/C(=O)O[C@@H]1C=C(C(=O)O)[C@](O)(CO)[C@@]2(C)CCCC(C)(C)[C@H]12", "note": "(stereo partly drawn)", "activity change, negative = thiol reactive": "36.6% [at 25.6 µM]"}
{"smiles": "COc1cccc(OC)c1-c1ccc(C[C@H](NC(=O)c2c(Cl)cccc2Cl)C(=O)O)cc1", "activity change, negative = thiol reactive": "91.5%"}
{"smiles": "O=C(OC[C@H]1O[C@@H](Oc2ccccc2CO)[C@H](O)[C@@H](O)[C@@H]1O)c1ccccc1", "Potency": "10.4 µM (active)"}
{"smiles": "C/C(=C\\CC/C(C)=C/CC[C@]1(C)CCc2cc(O)cc(C)c2O1)CC/C=C(\\C)C(=O)O", "Potency": "4.62 µM (active)"}
{"smiles": "CCOc1ncc(S(=O)(=O)N2CCN(CC)CC2)cc1-c1nc2c(CC)n(CCOC)nc2c(=O)[nH]1", "activity change, negative = thiol reactive": "76.3%"}
{"smiles": "COc1cc(C)c(C(=O)NC2C(C)OC(OC3CCC(C)C4C3C=C(C)C3/C(C)=C\\CC/C(C)=C/C5(C)C=C(C(=O)O)C(C)CC56OC(=O)/C(=C(\\O)C34C)C6=O)C(O)C2(C)O)c(O)c1", "note": "(stereo not drawn)", "activity change, negative = thiol reactive": "188% [at 11.5 µM]"}
{"smiles": "CC(C)[C@@H](C(=O)O)N1Cc2c(cc(O)c3c2O[C@]2(C3)[C@H](C)CCC3C(C)(C)[C@H](O)[C@H](O)C[C@@]32C)C1=O", "note": "(stereo partly drawn)", "activity change, negative = thiol reactive": "-9.63% [at 25.6 µM]"}
{"smiles": "COc1cccc(CNc2ccc(S(=O)(=O)Nc3nc4ccccc4s3)cc2)c1O", "activity change, negative = thiol reactive": "146%"}
{"smiles": "O=C(OC[C@H]1O[C@@H](Oc2ccccc2COC(=O)C2(O)C=CCCC2O)[C@H](O)[C@@H](O)[C@@H]1O)c1ccccc1", "note": "(stereo partly drawn)", "Potency": "5.19 µM (active)"}
{"smiles": "C/C=C/C=C/C1=C2C(=O)C3(C)C4C(C(=O)CC(O)/C=C/C)=C(O1)C1(C)C2C2(C)OC1(O)C4(C)OC23O", "note": "(stereo not drawn)", "Potency": "5.82 µM (active)"}
{"smiles": "CCC(C)/C=C(C)/C=C/C1=CC2=C(Cl)C(=O)C(C)(OC(C)=O)C(=O)C2=CN1C(CCC(=O)O)C(=O)O", "note": "(stereo not drawn)", "Potency": "0.367 µM (active)"}
{"smiles": "Cc1onc(-c2c(Cl)cccc2Cl)c1CC(=O)NCc1ccc(OCC(F)(F)F)nc1", "activity change, negative = thiol reactive": "109%"}
{"smiles": "CC(C)c1cc2c(c(O)c1O)[C@@]13CCCC(C)(C)C1[C@@H](O)[C@@H]2OC3=O", "note": "(stereo partly drawn)", "Potency": "0.927 µM (active)"}
{"smiles": "CC(=O)[C@@H]1C[C@H](C(C)(C)O[C@@H]2O[C@H](CO)[C@@H](O)[C@H](O)[C@H]2O)CC[C@@]2(CO)OC(=O)C[C@@H]12", "activity change, negative = thiol reactive": "1.21% [at 25.6 µM]"}
{"smiles": "Cc1ccc(-c2c(-c3nn(C)c4ncnc(N5CC[C@H](N6CCCCC6)C5)c34)cnn2C)cc1", "activity change, negative = thiol reactive": "27.3%"}
